Test results reported in article PMC7862700, “An all-to-all approach to the identification of sequence-specific readers for epigenetic DNA modifications on cytosine”.

Key:
Assay in all cases: DAPPL (digital affinity profiling via proximity ligation, sequencing); 10 mM Tris-HCl pH 7.5, 50 mM NaCl, 1 mM DTT, 4% glycerol, room temperature, 30 min; GST-TFs on glutathione beads, 16-mer random dsDNA library, 0.1% formaldehyde crosslink after washing; high values mean tight binding
FLI1 = target: T1, FLI1 (Homo sapiens, UniProt Q01543 1-452); details: protein: recombinant; tags: N-terminal GST; dsDNA, one strand shown
T1 sequence: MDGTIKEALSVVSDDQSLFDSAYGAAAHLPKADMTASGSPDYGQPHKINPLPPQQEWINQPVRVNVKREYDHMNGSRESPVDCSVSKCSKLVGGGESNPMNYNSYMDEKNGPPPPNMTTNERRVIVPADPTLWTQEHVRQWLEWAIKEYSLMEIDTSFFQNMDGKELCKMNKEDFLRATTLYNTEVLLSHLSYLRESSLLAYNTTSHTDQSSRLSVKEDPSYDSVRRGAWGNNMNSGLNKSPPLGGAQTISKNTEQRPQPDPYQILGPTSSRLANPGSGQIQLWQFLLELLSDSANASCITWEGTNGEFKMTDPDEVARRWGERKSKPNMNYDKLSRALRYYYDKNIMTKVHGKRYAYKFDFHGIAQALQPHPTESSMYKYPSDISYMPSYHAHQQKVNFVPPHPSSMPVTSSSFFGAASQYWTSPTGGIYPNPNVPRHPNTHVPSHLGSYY
In short: (§1)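 Sequencing on an Illumina NextSeq500 followed washing, crosslinking with 0.1% formaldehyde, proximity ligation (BsaI/T4 ligase, 1 h, 37 °C) and PCR amplification of pools that had been incubated for 30 min at room temperature with 200 nmole of a random double-stranded 16-mer DNA library in Tris/NaCl/DTT/glycerol buffer. Each pool held DNA-barcoded human transcription factors, expressed in yeast as GST fusions and captured on glutathione beads, plus a tag-only sample. Binding signal is a hexamer's read frequency for a factor divided by its frequency in the tag-only sample.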

ELK1 = target: T2, ELK1 (Homo sapiens, UniProt P19419 1-428); details: protein: recombinant; tags: N-terminal GST; dsDNA, one strand shown
T2 sequence: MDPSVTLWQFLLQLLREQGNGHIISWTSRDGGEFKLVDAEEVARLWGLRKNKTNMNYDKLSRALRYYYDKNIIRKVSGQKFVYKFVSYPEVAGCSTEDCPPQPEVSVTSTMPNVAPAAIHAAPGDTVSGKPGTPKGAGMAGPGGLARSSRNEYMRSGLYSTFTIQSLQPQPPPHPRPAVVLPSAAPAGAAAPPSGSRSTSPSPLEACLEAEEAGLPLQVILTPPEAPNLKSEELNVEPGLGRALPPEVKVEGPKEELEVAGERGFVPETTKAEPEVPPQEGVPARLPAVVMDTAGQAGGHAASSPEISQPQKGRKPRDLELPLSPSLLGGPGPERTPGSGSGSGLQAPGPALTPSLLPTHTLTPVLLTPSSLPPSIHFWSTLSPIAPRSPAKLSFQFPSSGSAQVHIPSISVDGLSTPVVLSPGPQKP
In short: as §1

GABPA = target: T3, GABPA (Homo sapiens, UniProt Q06546 1-454); details: protein: recombinant; tags: N-terminal GST; dsDNA, one strand shown
T3 sequence: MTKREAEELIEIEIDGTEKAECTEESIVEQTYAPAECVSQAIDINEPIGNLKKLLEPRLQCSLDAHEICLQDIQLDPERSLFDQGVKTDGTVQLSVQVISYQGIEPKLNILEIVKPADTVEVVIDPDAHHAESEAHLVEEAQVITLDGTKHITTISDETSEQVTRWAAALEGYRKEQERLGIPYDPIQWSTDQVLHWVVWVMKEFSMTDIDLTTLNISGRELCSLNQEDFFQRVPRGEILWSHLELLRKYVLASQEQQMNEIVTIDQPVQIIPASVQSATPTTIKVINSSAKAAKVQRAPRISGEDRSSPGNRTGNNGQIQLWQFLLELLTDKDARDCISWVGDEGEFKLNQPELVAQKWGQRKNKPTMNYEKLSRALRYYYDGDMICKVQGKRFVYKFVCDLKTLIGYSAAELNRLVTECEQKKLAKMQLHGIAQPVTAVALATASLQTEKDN
In short: as §1

ERG = target: T4, ERG (Homo sapiens, UniProt P11308 1-479); details: protein: recombinant; tags: N-terminal GST; dsDNA, one strand shown
T4 sequence: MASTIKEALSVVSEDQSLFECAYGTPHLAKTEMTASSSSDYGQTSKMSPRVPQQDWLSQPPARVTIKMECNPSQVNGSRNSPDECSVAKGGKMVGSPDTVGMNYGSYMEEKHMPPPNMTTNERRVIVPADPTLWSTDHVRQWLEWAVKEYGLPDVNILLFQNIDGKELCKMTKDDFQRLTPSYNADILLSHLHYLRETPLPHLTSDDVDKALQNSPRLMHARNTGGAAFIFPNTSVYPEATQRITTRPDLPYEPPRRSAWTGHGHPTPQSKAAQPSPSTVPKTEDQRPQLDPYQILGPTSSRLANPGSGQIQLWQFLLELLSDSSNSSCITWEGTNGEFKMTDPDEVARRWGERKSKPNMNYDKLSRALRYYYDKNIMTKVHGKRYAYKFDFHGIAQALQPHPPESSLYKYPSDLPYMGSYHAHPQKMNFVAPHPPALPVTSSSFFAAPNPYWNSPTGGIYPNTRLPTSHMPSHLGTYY
In short: as §1

ELF1 = ELF1 (Homo sapiens, UniProt P32519 1-619); details: protein: recombinant; tags: N-terminal GST; dsDNA, one strand shown
ELF1, sequence (P32519 whole entry): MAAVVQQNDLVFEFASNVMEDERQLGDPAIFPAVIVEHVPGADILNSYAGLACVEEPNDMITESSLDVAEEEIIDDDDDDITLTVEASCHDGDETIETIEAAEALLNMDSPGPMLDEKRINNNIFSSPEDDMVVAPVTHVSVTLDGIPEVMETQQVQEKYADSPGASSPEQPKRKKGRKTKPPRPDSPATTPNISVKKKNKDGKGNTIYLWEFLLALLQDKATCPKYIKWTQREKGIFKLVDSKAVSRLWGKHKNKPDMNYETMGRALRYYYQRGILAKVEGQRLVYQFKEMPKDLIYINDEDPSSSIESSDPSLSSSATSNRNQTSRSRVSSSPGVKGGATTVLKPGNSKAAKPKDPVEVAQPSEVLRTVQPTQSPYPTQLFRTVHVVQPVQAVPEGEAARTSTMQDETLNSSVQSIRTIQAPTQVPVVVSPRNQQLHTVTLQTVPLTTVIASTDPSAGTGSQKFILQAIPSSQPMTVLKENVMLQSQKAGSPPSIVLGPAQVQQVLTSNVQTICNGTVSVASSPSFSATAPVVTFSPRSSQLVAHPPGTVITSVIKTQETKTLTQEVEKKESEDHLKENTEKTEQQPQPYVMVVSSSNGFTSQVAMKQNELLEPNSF
In short: as §1

EHF = target: T5, EHF (Homo sapiens, UniProt Q9NZC4 1-300); details: protein: recombinant; tags: N-terminal GST; dsDNA, one strand shown
T5 sequence: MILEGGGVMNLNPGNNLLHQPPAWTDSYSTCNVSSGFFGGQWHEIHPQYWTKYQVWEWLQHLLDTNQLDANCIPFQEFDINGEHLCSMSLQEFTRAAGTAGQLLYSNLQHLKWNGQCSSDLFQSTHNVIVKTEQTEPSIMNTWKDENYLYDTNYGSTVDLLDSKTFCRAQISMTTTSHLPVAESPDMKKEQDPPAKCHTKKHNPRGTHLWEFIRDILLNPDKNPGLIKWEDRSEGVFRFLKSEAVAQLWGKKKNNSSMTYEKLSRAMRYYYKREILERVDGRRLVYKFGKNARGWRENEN
In short: as §1

SPI1 = SPI1 (Homo sapiens, UniProt P17947 1-270); details: protein: recombinant; tags: N-terminal GST; dsDNA, one strand shown
In short: as §1

SPIB = SPIB (Homo sapiens, UniProt Q01892 1-262); details: protein: recombinant; tags: N-terminal GST; dsDNA, one strand shown
SPIB, sequence (Q01892 whole entry): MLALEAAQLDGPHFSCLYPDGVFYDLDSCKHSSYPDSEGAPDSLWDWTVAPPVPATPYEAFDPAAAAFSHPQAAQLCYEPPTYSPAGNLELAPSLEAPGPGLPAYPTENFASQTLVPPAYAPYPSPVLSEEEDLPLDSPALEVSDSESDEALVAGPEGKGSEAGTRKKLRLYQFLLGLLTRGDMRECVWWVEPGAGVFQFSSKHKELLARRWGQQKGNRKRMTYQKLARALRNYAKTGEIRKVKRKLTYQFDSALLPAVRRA
In short: as §1

ELK3 = target: T6, ELK3 (Homo sapiens, UniProt P41970 1-407); details: protein: recombinant; tags: N-terminal GST; dsDNA, one strand shown
T6 sequence: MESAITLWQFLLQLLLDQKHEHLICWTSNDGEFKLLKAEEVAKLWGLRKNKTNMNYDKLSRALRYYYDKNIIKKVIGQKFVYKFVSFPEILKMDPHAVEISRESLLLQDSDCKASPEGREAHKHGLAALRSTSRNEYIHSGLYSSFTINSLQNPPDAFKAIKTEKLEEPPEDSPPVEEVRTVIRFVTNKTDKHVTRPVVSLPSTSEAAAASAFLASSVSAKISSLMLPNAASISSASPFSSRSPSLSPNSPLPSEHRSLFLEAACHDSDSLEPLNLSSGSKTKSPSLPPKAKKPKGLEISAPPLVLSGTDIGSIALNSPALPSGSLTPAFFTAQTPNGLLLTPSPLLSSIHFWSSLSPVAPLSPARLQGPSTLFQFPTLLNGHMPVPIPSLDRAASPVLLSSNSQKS
In short: as §1

FEV = target: T7, FEV (Homo sapiens, UniProt Q99581 1-238); details: protein: recombinant; tags: N-terminal GST; dsDNA, one strand shown
T7 sequence: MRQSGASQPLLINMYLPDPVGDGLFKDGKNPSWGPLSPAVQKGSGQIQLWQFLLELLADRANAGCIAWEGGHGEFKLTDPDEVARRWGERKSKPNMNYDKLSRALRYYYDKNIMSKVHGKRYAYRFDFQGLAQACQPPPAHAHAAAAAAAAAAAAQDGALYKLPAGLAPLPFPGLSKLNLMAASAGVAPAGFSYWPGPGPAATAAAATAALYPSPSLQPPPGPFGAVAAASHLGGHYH
In short: as §1

ETV5 = ETV5 (Homo sapiens, UniProt P41161 1-510); details: protein: recombinant; tags: N-terminal GST; dsDNA, one strand shown
ETV5, sequence (P41161 whole entry): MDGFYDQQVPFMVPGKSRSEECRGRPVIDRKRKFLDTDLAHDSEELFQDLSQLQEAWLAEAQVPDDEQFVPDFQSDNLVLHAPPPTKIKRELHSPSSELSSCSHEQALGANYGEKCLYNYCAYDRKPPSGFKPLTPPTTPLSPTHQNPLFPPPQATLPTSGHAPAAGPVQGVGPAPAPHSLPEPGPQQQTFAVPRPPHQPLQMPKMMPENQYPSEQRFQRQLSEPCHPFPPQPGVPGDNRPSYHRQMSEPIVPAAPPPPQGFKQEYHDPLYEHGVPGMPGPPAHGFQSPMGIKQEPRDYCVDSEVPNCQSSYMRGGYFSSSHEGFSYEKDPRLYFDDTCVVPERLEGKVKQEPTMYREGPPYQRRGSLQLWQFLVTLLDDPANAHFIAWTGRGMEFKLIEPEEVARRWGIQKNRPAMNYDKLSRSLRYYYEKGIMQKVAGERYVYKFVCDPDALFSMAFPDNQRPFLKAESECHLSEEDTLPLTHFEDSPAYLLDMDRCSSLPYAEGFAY
In short: as §1

HSF1 = HSF1 (Homo sapiens, UniProt Q00613 1-529); details: protein: recombinant; tags: N-terminal GST; chain copies: 3; dsDNA, one strand shown
HSF1, sequence (Q00613 whole entry): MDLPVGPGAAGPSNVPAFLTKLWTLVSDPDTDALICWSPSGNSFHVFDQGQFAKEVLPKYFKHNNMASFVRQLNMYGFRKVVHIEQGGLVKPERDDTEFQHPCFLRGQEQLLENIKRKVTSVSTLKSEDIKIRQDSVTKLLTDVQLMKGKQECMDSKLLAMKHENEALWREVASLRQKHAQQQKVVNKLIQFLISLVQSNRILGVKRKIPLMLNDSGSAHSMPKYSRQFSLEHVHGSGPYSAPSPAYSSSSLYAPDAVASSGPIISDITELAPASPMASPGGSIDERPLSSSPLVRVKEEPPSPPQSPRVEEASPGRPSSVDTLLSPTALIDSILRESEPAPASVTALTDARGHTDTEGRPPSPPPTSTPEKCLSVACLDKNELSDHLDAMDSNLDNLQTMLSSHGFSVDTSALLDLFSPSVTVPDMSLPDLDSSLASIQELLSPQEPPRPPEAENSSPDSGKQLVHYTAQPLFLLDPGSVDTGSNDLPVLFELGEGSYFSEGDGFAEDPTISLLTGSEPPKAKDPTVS
In short: as §1

SPIC = target: T8, SPIC (Homo sapiens, UniProt Q8N5J4 1-248); details: protein: recombinant; tags: N-terminal GST; dsDNA, one strand shown
T8 sequence: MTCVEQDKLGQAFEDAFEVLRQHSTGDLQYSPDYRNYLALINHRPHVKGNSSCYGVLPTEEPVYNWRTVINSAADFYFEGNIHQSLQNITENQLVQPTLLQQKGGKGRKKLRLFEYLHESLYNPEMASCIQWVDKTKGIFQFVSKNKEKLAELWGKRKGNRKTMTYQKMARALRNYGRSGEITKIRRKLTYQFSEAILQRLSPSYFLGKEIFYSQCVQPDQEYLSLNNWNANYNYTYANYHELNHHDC
In short: as §1

ELF4 = ELF4 (Homo sapiens, UniProt Q99607 1-663); details: protein: recombinant; tags: N-terminal GST; dsDNA, one strand shown
ELF4, sequence (Q99607 whole entry): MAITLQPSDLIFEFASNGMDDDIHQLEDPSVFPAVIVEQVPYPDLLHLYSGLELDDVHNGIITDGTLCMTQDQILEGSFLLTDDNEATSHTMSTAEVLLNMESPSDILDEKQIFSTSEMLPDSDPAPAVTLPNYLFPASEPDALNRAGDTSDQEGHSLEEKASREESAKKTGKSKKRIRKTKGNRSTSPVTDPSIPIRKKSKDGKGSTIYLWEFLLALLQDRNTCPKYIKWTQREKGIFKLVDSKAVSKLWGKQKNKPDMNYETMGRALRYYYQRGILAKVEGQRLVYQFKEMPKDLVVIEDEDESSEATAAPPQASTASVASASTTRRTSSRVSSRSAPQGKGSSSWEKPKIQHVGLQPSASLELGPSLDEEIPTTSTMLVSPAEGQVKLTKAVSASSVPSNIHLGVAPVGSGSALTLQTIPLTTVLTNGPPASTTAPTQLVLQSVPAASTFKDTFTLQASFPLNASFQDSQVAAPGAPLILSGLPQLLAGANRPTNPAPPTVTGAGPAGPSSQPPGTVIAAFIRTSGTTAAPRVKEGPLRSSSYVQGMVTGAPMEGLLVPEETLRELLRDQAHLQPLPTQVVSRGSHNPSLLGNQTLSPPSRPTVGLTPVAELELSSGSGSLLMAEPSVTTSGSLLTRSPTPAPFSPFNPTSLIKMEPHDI
In short: as §1

ELK4 = target: T9, ELK4 (Homo sapiens, UniProt P28324-2 1-405); details: protein: recombinant; tags: N-terminal GST; dsDNA, one strand shown
T9 sequence: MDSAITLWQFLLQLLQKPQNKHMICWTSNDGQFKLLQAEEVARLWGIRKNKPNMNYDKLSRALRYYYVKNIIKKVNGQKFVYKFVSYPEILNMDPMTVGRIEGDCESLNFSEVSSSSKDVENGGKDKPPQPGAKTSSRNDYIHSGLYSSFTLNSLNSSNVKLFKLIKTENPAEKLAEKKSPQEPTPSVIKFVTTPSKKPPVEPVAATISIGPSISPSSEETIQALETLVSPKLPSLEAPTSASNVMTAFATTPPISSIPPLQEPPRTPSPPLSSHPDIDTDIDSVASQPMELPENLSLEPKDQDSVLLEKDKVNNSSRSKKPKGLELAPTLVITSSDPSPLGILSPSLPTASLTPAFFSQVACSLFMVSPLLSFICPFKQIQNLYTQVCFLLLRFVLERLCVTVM
In short: as §1

ETV2 = target: T10, ETV2 (Homo sapiens, UniProt O00321 1-342); details: protein: recombinant; tags: N-terminal GST; dsDNA, one strand shown
T10 sequence: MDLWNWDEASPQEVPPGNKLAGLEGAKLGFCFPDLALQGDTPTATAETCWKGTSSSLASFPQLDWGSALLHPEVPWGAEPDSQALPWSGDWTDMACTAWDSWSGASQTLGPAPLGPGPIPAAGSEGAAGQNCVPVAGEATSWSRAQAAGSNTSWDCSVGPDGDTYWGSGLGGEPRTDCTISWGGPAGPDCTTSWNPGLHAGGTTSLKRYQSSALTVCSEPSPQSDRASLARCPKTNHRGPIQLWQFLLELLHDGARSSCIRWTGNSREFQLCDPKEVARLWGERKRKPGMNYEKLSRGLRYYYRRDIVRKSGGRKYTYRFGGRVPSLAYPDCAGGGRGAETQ
In short: as §1

ELF3 = target: T11, ELF3 (Homo sapiens, UniProt P78545 1-371); details: protein: recombinant; tags: N-terminal GST; dsDNA, one strand shown
T11 sequence: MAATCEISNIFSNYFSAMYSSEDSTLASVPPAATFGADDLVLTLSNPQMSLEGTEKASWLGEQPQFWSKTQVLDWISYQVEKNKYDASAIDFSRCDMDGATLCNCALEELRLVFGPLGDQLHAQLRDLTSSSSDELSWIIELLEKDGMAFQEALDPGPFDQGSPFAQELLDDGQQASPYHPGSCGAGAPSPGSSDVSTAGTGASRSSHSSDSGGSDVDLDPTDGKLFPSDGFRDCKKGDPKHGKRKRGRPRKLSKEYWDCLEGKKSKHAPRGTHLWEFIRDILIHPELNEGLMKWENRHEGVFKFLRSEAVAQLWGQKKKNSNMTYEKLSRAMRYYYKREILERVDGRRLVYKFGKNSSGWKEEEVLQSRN
In short: as §1

CRX = CRX (Homo sapiens, UniProt O43186 1-299); details: protein: recombinant; tags: N-terminal GST; dsDNA, one strand shown
CRX, sequence (O43186 whole entry): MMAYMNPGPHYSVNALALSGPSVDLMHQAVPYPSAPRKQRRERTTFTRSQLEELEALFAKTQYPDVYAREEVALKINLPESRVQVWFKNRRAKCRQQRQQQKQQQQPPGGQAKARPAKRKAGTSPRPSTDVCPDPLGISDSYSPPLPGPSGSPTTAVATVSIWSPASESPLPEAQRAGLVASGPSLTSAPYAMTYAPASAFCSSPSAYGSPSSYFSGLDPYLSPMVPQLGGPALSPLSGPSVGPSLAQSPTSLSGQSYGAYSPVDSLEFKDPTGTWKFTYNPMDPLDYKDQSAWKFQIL
In short: as §1

ETV1 = ETV1 (Homo sapiens, UniProt P50549 1-477); details: protein: recombinant; tags: N-terminal GST; dsDNA, one strand shown
ETV1, sequence (P50549 whole entry): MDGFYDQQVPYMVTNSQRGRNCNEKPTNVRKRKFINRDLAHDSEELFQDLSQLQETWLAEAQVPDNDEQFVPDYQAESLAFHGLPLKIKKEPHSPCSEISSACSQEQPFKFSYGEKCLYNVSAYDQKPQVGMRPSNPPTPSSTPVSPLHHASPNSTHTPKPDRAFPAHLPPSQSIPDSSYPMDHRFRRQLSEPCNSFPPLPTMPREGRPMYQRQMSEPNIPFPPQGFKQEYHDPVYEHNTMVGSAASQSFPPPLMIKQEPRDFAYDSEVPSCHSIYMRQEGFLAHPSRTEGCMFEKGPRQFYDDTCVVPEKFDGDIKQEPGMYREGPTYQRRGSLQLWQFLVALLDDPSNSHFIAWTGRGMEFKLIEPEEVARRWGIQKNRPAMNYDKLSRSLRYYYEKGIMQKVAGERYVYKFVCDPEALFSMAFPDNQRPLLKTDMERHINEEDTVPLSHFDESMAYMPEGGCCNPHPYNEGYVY
In short: as §1

TCTAAT
binding signal (FLI1): 1.2 fold enrichment (6-mer frequency, TF over GST control)
binding signal (ELK1): 1.17 fold enrichment (6-mer frequency, TF over GST control)
binding signal (GABPA): 1.18 fold enrichment (6-mer frequency, TF over GST control)
binding signal (ERG): 1.17 fold enrichment (6-mer frequency, TF over GST control)
binding signal (ELF1): 1.14 fold enrichment (6-mer frequency, TF over GST control)
binding signal (EHF): 1.26 fold enrichment (6-mer frequency, TF over GST control)
binding signal (SPI1): 1.19 fold enrichment (6-mer frequency, TF over GST control)
binding signal (SPIB): 1.16 fold enrichment (6-mer frequency, TF over GST control)
binding signal (ELK3): 1.21 fold enrichment (6-mer frequency, TF over GST control)
binding signal (FEV): 1.16 fold enrichment (6-mer frequency, TF over GST control)
binding signal (ETV5): 1.17 fold enrichment (6-mer frequency, TF over GST control)
binding signal (HSF1): 1.73 fold enrichment (6-mer frequency, TF over GST control)
binding signal (SPIC): 1.26 fold enrichment (6-mer frequency, TF over GST control)
binding signal (ELF4): 1.21 fold enrichment (6-mer frequency, TF over GST control)
binding signal (ELK4): 1.18 fold enrichment (6-mer frequency, TF over GST control)
binding signal (ETV2): 1.22 fold enrichment (6-mer frequency, TF over GST control)
binding signal (ELF3): 1.16 fold enrichment (6-mer frequency, TF over GST control)
binding signal (CRX): 2.37 fold enrichment (6-mer frequency, TF over GST control)
binding signal (ETV1): 1.26 fold enrichment (6-mer frequency, TF over GST control)
